Test results taken from PubChem BioAssay (NCI).
The panel holds about 79,000 compounds, 15% with a hit somewhere; the sample as a whole holds those more often. Active and inactive are the calls of the source. Cut-off read from the data, not from the text of the source: active = growth inhibition above about 70%; inactive = the rest.

What was measured:
[1] = NCI Yeast Anticancer Drug Screen. Data for the rad52 strain (AID 147);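 note: 0% = growth of vehicle-treated control cultures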; settings: S. cerevisiae rad52 mutant growth inhibition, hits give high values
In short: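 Here a repair-compromised yeast strain receives each compound; its growth is then quantified and normalised to vehicle-only controls.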

[2] = NCI Yeast Anticancer Drug Screen. Data for the wt1 strain (AID 149);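 note: 0% = growth of vehicle-treated wt1 cultures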; settings: S. cerevisiae wt1 strain (SPY 50644) growth inhibition, hits give high values
In short: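 Using yeast strain wt1, compound-induced growth inhibition was determined against vehicle-treated cultures.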

[3] = NCI Yeast Anticancer Drug Screen. Data for the rad50EPP+ strain (AID 151);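 note: 0% = growth of vehicle-treated control cultures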; settings: S. cerevisiae rad50 mutant strain, hits give high values
In short: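 Read-out is yeast growth inhibition relative to vehicle; cells used were the rad50EPP+ strain.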

[4] = NCI Yeast Anticancer Drug Screen. Data for the mgt1 strain (AID 153); settings: S. cerevisiae mgt1 mutant growth inhibition, hits give high values
In short: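 Measured: inhibition of mgt1 yeast growth by compound, normalized to vehicle-treated cultures.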

[5] = NCI Yeast Anticancer Drug Screen. Data for the rad50 strain (AID 155);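 note: 0% = growth of vehicle-only cultures of the same strain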; settings: S. cerevisiae rad50 strain growth inhibition, hits give high values
In short: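 Relative growth inhibition (compound vs vehicle) was measured in yeast with a defined repair-gene alteration.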

[6] = NCI Yeast Anticancer Drug Screen. Data for the mec2-1 strain (AID 157); settings: S. cerevisiae mec2-1 strain, hits give high values
In short: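 Using mec2-1 yeast: add compound, measure growth, express inhibition versus vehicle-treated cultures.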

[7] = NCI Yeast Anticancer Drug Screen. Data for the rad14 strain (AID 159);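 note: 0% = growth of vehicle-treated control cultures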; settings: S. cerevisiae rad14 strain growth inhibition, hits give high values
In short: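 Screen for anticancer potential: a yeast strain altered in DNA damage repair is grown with compound, and reduced growth is quantified against vehicle controls.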

[8] = NCI Yeast Anticancer Drug Screen. Data for the sgs1 mgt1 strain (AID 161);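 note: 0% = growth of cultures given vehicle only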; settings: S. cerevisiae sgs1 mgt1 strain, hits give high values
In short: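 This yeast growth screen uses a strain with defined DNA-repair lesions; compound-treated growth is compared with vehicle-treated growth.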

[9] = NCI Yeast Anticancer Drug Screen. Data for the CLN2oe strain (AID 163);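 note: 0% = growth of vehicle-only control cultures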; settings: S. cerevisiae CLN2oe strain, hits give high values
In short: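 Whole-cell yeast growth assay. A strain engineered for altered cell-cycle control received compound, and inhibition relative to vehicle-treated cultures was recorded.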

[10] = NCI Yeast Anticancer Drug Screen. Data for the cln2 rad14 strain (AID 165);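 note: 0% = growth equal to vehicle treated cultures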; settings: S. cerevisiae cln2 rad14 strain, hits give high values
In short: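 Yeast strain cln2 rad14, bearing defects in cell cycle control and DNA repair, serves as the test system; values reflect growth inhibition compared with vehicle.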

[11] = NCI Yeast Anticancer Drug Screen. Data for the bub3 strain (AID 167); settings: S. cerevisiae bub3 mutant strain, hits give high values
In short: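 Screening used yeast with an engineered genetic alteration affecting cell cycle control. Compound-exposed cultures were compared with vehicle cultures, and reduced growth was taken as inhibition.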

[12] = NCI Yeast Anticancer Drug Screen. Data for the wt2 strain (AID 169);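 note: 0% = growth of vehicle-treated yeast cultures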; settings: S. cerevisiae wt2 strain growth inhibition, hits give high values
In short: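 Treated yeast vs. vehicle-treated yeast: growth inhibition determined.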

[13] = NCI Yeast Anticancer Drug Screen. Data for the mlh1 strain (AID 171);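 note: 0% = growth of vehicle-treated control cultures of the same strain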; settings: S. cerevisiae mlh1 strain growth inhibition, hits give high values
In short: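 A yeast strain with a defined genetic lesion serves as the test organism. Cultures receive compound or vehicle, and growth is measured.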

[14] = NCI Yeast Anticancer Drug Screen. Data for the sgs1 strain (AID 173);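 note: 0% = growth of vehicle-only control cultures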; settings: S. cerevisiae sgs1 mutant, hits give high values
In short: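 A genetically defined yeast mutant is incubated with the test compound, and its growth is compared to that of the same strain given vehicle.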

[15] = NCI Yeast Anticancer Drug Screen. Data for the mlh1 rad18 strain (AID 175); settings: S. cerevisiae mlh1 rad18 strain growth inhibition, hits give high values
In short: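 Steps: expose repair-defective yeast to compound; measure growth; express inhibition against vehicle-treated controls.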

[16] = NCI Yeast Anticancer Drug Screen. Data for the rad18 strain (AID 177); settings: S. cerevisiae rad18 mutant growth inhibition, hits give high values
In short: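 Measured value is growth inhibition of a yeast strain bearing a DNA repair alteration, referenced to vehicle-treated cells.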

[17] = at 5.0 µM (retest, dose inferred, filed as 0.5)
[18] = at 50.0 µM (retest, dose inferred, filed as 5.0)

Measured: growth inhibition

OC(Cc1cccc2ccccc12)CN1CCC(c2ccccc2)CC1 (stereo unspecified)
inactive: [1]; at 1.2 µM 52% | [1]; at 3.7 µM 66% | [1]; at 11.0 µM 69% | [2]; at 1.2 µM 12% | [2]; at 3.7 µM 28% | [2]; at 11.0 µM 34% | [2]; at 33.0 µM 61% | [3]; at 1.2 µM 24% | [3]; at 3.7 µM 5% | [3]; at 11.0 µM 23% | [3]; at 33.0 µM 38% | [3]; at 100.0 µM 60% | [4]; at 1.2 µM 64% | [5]; at 1.2 µM 6% | [5]; at 3.7 µM 53% | [5]; [17] 55% | [5]; at 11.0 µM 66% | [5]; [18] 68% | [6]; at 1.2 µM 17% | [6]; at 3.7 µM 26% | [6]; [17] 13% | [6]; at 11.0 µM 50% | [6]; [18] 57% | [6]; at 50.0 µM 45.7% | [8]; [17] 51% | [8]; [18] 41% | [9]; at 1.2 µM 63% | [10]; [17] 58% | [11]; at 1.2 µM 39% | [11]; at 3.7 µM 41% | [11]; [17] 64% | [11]; at 11.0 µM 54% | [11]; at 50.0 µM 69.2% | [12]; at 1.2 µM 50% | [12]; at 3.7 µM 52% | [13]; at 1.2 µM 31% | [13]; at 3.7 µM 38% | [13]; at 11.0 µM 48% | [14]; at 1.2 µM 60% | [14]; at 3.7 µM 59% | [14]; at 11.0 µM 67% | [15]; at 50.0 µM 69.8% | [16]; at 1.2 µM 30% | [16]; at 3.7 µM 38% | [16]; at 11.0 µM 54% | [16]; at 33.0 µM 65%
active: [1]; at 33.0 µM 91% | [1]; at 100.0 µM 97% | [2]; at 100.0 µM 75% | [4]; at 3.7 µM 72% | [4]; at 11.0 µM 81% | [4]; at 33.0 µM 96% | [4]; at 100.0 µM 99% | [5]; at 33.0 µM 86% | [5]; at 50.0 µM 86.7% | [5]; at 100.0 µM 96% | [6]; at 33.0 µM 86% | [6]; at 100.0 µM 97% | [7]; at 1.2 µM 71% | [7]; at 3.7 µM 75% | [7]; at 11.0 µM 89% | [7]; at 33.0 µM 97% | [7]; at 100.0 µM 98% | [8]; at 50.0 µM 71.2% | [9]; at 3.7 µM 74% | [9]; at 11.0 µM 86% | [9]; at 33.0 µM 94% | [9]; at 100.0 µM 97% | [10]; [18] 76% | [10]; at 50.0 µM 74.2% | [11]; at 33.0 µM 79% | [11]; [18] 87% | [11]; at 100.0 µM 97% | [12]; at 11.0 µM 72% | [12]; at 33.0 µM 84% | [12]; at 100.0 µM 97% | [13]; at 33.0 µM 84% | [13]; at 100.0 µM 98% | [14]; at 33.0 µM 83% | [14]; at 100.0 µM 97% | [15]; [17] 74% | [15]; [18] 89% | [16]; at 100.0 µM 87%

CC1(C)CC(=O)C(C=NC(=S)C(N)=S)=C(O)C1
inactive: [1]; at 1.2 µM -47% | [1]; at 3.7 µM -57% | [1]; at 11.0 µM -63% | [1]; at 33.0 µM -49% | [1]; at 100.0 µM 69% | [2]; at 1.2 µM -30% | [2]; at 3.7 µM -39% | [2]; at 11.0 µM -37% | [2]; at 33.0 µM -16% | [2]; at 100.0 µM 21% | [3]; at 1.2 µM -43% | [3]; at 3.7 µM -49% | [3]; at 11.0 µM -46% | [3]; at 33.0 µM -51% | [3]; at 100.0 µM -25% | [4]; at 1.2 µM -13% | [4]; at 3.7 µM 0% | [4]; at 11.0 µM 3% | [4]; at 33.0 µM 21% | [5]; at 1.2 µM -15% | [5]; at 3.7 µM -14% | [5]; [17] -26% | [5]; at 11.0 µM -13% | [5]; at 33.0 µM 6% | [5]; [18] 14% | [5]; at 50.0 µM 15.5% | [5]; at 100.0 µM 69% | [6]; at 1.2 µM -40% | [6]; at 3.7 µM -34% | [6]; [17] -6% | [6]; at 11.0 µM -41% | [6]; at 33.0 µM -19% | [6]; [18] 22% | [7]; at 1.2 µM -18% | [7]; at 3.7 µM -7% | [7]; at 11.0 µM -16% | [7]; at 33.0 µM -18% | [7]; at 100.0 µM 19% | [8]; [17] -2% | [8]; [18] 8% | [8]; at 50.0 µM 35.5% | [9]; at 1.2 µM -35% | [9]; at 3.7 µM -25% | [9]; at 11.0 µM -30% | [9]; at 33.0 µM -10% | [10]; [17] 23% | [10]; [18] 32% | [10]; at 50.0 µM 10.3% | [11]; at 1.2 µM -30% | [11]; at 3.7 µM -20% | [11]; [17] 18% | [11]; at 11.0 µM -24% | [11]; at 33.0 µM -31% | [11]; [18] 38% | [11]; at 50.0 µM 6.15% | [12]; at 1.2 µM -47% | [12]; at 3.7 µM -52% | [12]; at 11.0 µM -59% | [12]; at 33.0 µM -41% | [12]; at 100.0 µM 20% | [13]; at 1.2 µM -31% | [13]; at 3.7 µM -26% | [13]; at 11.0 µM -9% | [13]; at 33.0 µM 6% | [14]; at 1.2 µM -28% | [14]; at 3.7 µM -31% | [14]; at 11.0 µM -29% | [14]; at 33.0 µM -15% | [14]; at 100.0 µM 65% | [15]; [17] -7% | [15]; at 50.0 µM 45.2% | [16]; at 1.2 µM -8% | [16]; at 3.7 µM -4% | [16]; at 11.0 µM -15% | [16]; at 33.0 µM -1%
active: [4]; at 100.0 µM 84% | [6]; at 50.0 µM 74.1% | [6]; at 100.0 µM 91% | [9]; at 100.0 µM 96% | [11]; at 100.0 µM 91% | [13]; at 100.0 µM 91% | [15]; [18] 75% | [16]; at 100.0 µM 70%
